Measured values as given in PubChem BioAssay AID1159580 (chemical genetic matrix, 2015).
Among all 5,500 compounds or so, about 2,000 (36%) were called active. Inconclusive results (about 18%) are left out. Cut-off read from the data, not from the text of the source: active = normalized growth mostly below about 0.91 (no sharp cut-off); inconclusive = no clear call, values can overlap the other calls; inactive = mostly above about 0.92. Some of the results follow.

Assay: chemical genetic growth profiling, strain panel (AID 1159580);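 note: tested at 20 µM; growth read once vehicle control cultures reached saturation at 30 °C; 1 = growth at the plate median or of vehicle wells; lower values mean less growth of the strain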
Conditions: S. cerevisiae deletion strains, growth OD
[1] = locus YAR019C, strain CDC15, active compounds read low
[2] = locus YBL105C, strain PKC1, active compounds read low
[3] = locus YBR135W, strain CKS1, active compounds read low
[4] = locus YBR136W, strain MEC1, active compounds read low
[5] = locus YBR160W, strain CDC28, active compounds read low
[6] = locus YDL017W, strain CDC7, active compounds read low
[7] = locus YDL028C, strain MPS1, active compounds read low
[8] = locus YDL101C, strain DUN1, active compounds read low
[9] = locus YDL108W, strain KIN28, active compounds read low
[10] = locus YDL132W, strain cdc53, active compounds read low
[11] = locus YDL214C, strain PRR2, active compounds read low
[12] = locus YDR052C, strain DBF4, active compounds read low
[13] = locus YDR054C, strain cdc34, active compounds read low
[14] = locus YDR226W, strain ADK1, active compounds read low
[15] = locus YDR477W, strain SNF1, active compounds read low
[16] = locus YER123W, strain YCK3, active compounds read low
[17] = locus YER133W, strain GLC7, active compounds read low
[18] = locus YFL009W, strain cdc4, active compounds read low
[19] = locus YFL029C, strain CAK1, active compounds read low
[20] = locus YFR003C, strain YPI1, active compounds read low
[21] = locus YFR019W, strain FAB1, active compounds read low
[22] = locus YFR028C, strain CDC14, active compounds read low
[23] = locus YGR040W, strain KSS1, active compounds read low
[24] = locus YGR052W, strain FMP48, active compounds read low
[25] = locus YGR092W, strain DBF2, active compounds read low
[26] = locus YHR030C, strain SLT2, active compounds read low
[27] = locus YHR079C, strain IRE1, active compounds read low
[28] = locus YHR082C, strain KSP1, active compounds read low
[29] = locus YHR205W, strain SCH9, active compounds read low
[30] = locus YIL147C, strain SLN1, active compounds read low
[31] = locus YJL095W, strain BCK1, active compounds read low
[32] = locus YJL128C, strain PBS2, active compounds read low
[33] = locus YJL157C, strain FAR1, active compounds read low
[34] = locus YJR016C, strain ILV3, active compounds read low
[35] = locus YJR066W, strain TOR1 (second series), active compounds read low
[36] = locus YJR066W, strain TOR1, active compounds read low
[37] = locus YKL048C, strain ELM1, active compounds read low
[38] = locus YKL067W, strain YNK1, active compounds read low
[39] = locus YKL101W, strain HSL1, active compounds read low
[40] = locus YKL193C, strain SDS22, active compounds read low
[41] = locus YKL203C, strain TOR2, active compounds read low
[42] = locus YLR113W, strain HOG1, active compounds read low
[43] = locus YLR133W, strain CKI1, active compounds read low
[44] = locus YLR403W, strain SFP1, active compounds read low
[45] = locus YML070W, strain DAK1, active compounds read low
[46] = locus YMR001C, strain CDC5, active compounds read low
[47] = locus YMR205C, strain PFK2 (second series), active compounds read low
[48] = locus YMR277W, strain FCP1, active compounds read low
[49] = locus YNL006W, strain LST8, active compounds read low
[50] = locus YNL020C, strain ARK1, active compounds read low
[51] = locus YNL161W, strain CBK1, active compounds read low
[52] = locus YNL183C, strain NPR1, active compounds read low
[53] = locus YNL207W, strain RIO2, active compounds read low
[54] = locus YNL222W, strain SSU72, active compounds read low
[55] = locus YNL307C, strain MCK1 (second series), active compounds read low
[56] = locus YOL078W, strain AVO1, active compounds read low
[57] = locus YOL136C, strain PFK27, active compounds read low
[58] = locus YOR061W, strain CKA2, active compounds read low
[59] = locus YOR119C, strain RIO1, active compounds read low
[60] = locus YOR231W, strain MKK1, active compounds read low
[61] = locus YOR329C, strain SCD5, active compounds read low
[62] = locus YPL031C, strain PHO85, active compounds read low
[63] = locus YPL153C, strain RAD53, active compounds read low
[64] = locus YPL204W, strain HRR25, active compounds read low
[65] = locus YPL209C, strain IPL1, active compounds read low
[66] = locus YPL256C, strain CLN2, active compounds read low
[67] = locus YPR025C, strain CCL1, active compounds read low
[68] = locus YPR106W, strain ISR1, active compounds read low
[69] = locus YPR111W, strain DBF20, active compounds read low
[70] = strain NNK1, active compounds read low
[71] = strain TSCII, active compounds read low

Measured: normalized growth

CSc1sc(C(=O)Sc2ccccc2)cc1S(=O)(=O)C(C)C
inactive: [1] 0.994 | [2] 0.997 | [3] 0.995 | [4] 0.991 | [5] 1 | [6] 0.995 | [7] 0.996 | [8] 1 | [9] 0.999 | [10] 0.983 | [11] 0.962 | [12] 0.993 | [13] 0.976 | [14] 1 | [15] 0.966 | [16] 0.902 | [17] 0.958 | [18] 0.979 | [19] 0.983 | [20] 0.994 | [21] 0.987 | [22] 0.992 | [23] 0.956 | [24] 0.927 | [25] 0.95 | [26] 0.997 | [27] 1 | [28] 0.988 | [29] 0.911 | [30] 0.99 | [31] 0.937 | [32] 0.937 | [33] 0.941 | [34] 0.988 | [35] 0.971 | [36] 1 | [37] 0.953 | [38] 0.961 | [39] 0.94 | [40] 0.992 | [41] 1.02 | [43] 0.955 | [44] 0.945 | [45] 0.93 | [46] 0.985 | [47] 0.966 | [48] 0.979 | [49] 0.997 | [50] 0.961 | [51] 0.993 | [52] 0.941 | [53] 0.974 | [54] 0.997 | [55] 0.946 | [56] 0.975 | [57] 0.929 | [58] 0.95 | [59] 1 | [60] 0.921 | [61] 0.994 | [62] 0.972 | [63] 0.988 | [64] 0.948 | [65] 0.994 | [66] 0.969 | [67] 0.996 | [68] 0.997 | [69] 0.979 | [70] 0.977 | [71] 0.98
active: [42] 0.688

CCOC(=O)c1ccc(Cl)c(N=Cc2cc(Cl)cc(Cl)c2O)c1
inactive: [1] 0.955 | [2] 0.967 | [3] 0.943 | [4] 0.956 | [5] 0.948 | [6] 0.95 | [7] 0.946 | [8] 0.974 | [9] 0.953 | [10] 0.951 | [12] 0.959 | [13] 0.957 | [14] 0.969 | [18] 0.949 | [19] 0.951 | [20] 0.946 | [22] 0.969 | [30] 0.946 | [32] 0.964 | [34] 0.956 | [35] 0.622 | [40] 0.95 | [46] 0.955 | [48] 0.954 | [49] 0.951 | [51] 0.951 | [53] 0.956 | [54] 0.951 | [56] 0.956 | [61] 0.958 | [65] 0.954 | [67] 0.947 | [68] 0.961 | [69] 0.958 | [70] 0.957 | [71] 0.957
active: [11] 0.544 | [15] 0.533 | [16] 0.319 | [17] 0.567 | [21] 0.472 | [23] 0.591 | [24] 0.511 | [25] 0.197 | [26] 0.238 | [27] 0.238 | [28] 0.501 | [29] 0.468 | [31] 0.298 | [33] 0.401 | [36] 0.37 | [37] 0.636 | [38] 0.527 | [39] 0.608 | [41] 0.594 | [42] 0.377 | [43] 0.432 | [44] 0.364 | [45] 0.389 | [47] 0.507 | [50] 0.404 | [52] 0.413 | [55] 0.381 | [57] 0.322 | [58] 0.326 | [59] 0.569 | [60] 0.301 | [62] 0.528 | [63] 0.421 | [64] 0.421 | [66] 0.317
